The source of these data is article PMC6212790, “How bacterial xenogeneic silencer rok distinguishes foreign from self DNA in its resident genome”.

In all, about 33,000 sequences were measured (“e-score”: median about -0.038, highest 2% from about 0.33 on). This is one part of a sample in which the highest values are shown more often than they occur.

For the experiment, the target named is T1, GST-Rok-C97-191 (Bacillus subtilis subsp. subtilis str. …, UniProt O34857 97-191).
T1 sequence: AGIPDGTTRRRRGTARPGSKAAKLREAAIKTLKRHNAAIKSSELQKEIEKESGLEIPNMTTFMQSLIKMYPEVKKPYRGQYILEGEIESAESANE
The experiment in a line: protein binding microarray; Rok is a gene silencer of Bacillus subtilis; high values mean tight binding. As to conditions: protein: recombinant; tags: GST (pTH5325, pDEST15-Magic modified); dsDNA, one strand shown. The method, boiled down: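 Every oligonucleotide joins a 25-mer constant primer to a 35-mer variable part drawn from a de Bruijn sequence of order 10, so each non-palindromic 8-mer appears at least 32 times and each palindromic 8-mer 16 times. The preference for every 8-mer is reported as a unitless, rank-based enrichment score (E-score). This score spans 0.5 for the most favored 8-mer to −0.5 for the most disfavored.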
With ATAATCTA, the binding signal is 0.289 E-score.

Regarding AAGCTGAT, the binding signal turned out to be -0.0275 E-score.

For GAACGTCA, the binding signal is -0.14 E-score.

As for ACTAAGGA, the binding signal was 0.268 E-score.

ACTAATAC: the binding signal came to 0.248 E-score.

For GAGTGAAC, the binding signal was 0.0307 E-score.

For TATGACAA, the binding signal worked out at -0.00238 E-score.

GTAACTGA: the binding signal is 0.203 E-score.

With GTGTAGAA, the binding signal was 0.293 E-score.

Regarding CGTTCTAG, the binding signal came out at 0.22 E-score.

On to AGGTGAAG, for which the binding signal came to -0.109 E-score.

For the sequence AGATTCTA, the binding signal worked out at 0.356 E-score.

In the case of TCTACTAA, the binding signal stood at 0.342 E-score.

For the sequence AACTATAC, the binding signal worked out at 0.253 E-score.

TCACTAAA: the binding signal amounted to 0.164 E-score.

In the case of CAACTACA, the binding signal is 0.234 E-score.

Take AACTACAA: the binding signal was determined as 0.348 E-score.

Turning to CGATCAAG, the binding signal was determined as -0.0651 E-score.

Consider AGGTCCTC, for which the binding signal is -0.0779 E-score.

AATATTAA: the binding signal is 0.285 E-score.

For AAGTAAGT, the binding signal stood at 0.263 E-score.

CAATAAGA: the binding signal came out at -0.045 E-score.

GGCTAGAA: the binding signal is -0.162 E-score.

As to ACCTCTTA, the binding signal was 0.191 E-score.

Turning to CTCTATTA, the binding signal turned out to be 0.246 E-score.

Turning to AATCCTTA, the binding signal was found to be 0.107 E-score.

GATAGAGC: the binding signal was -0.0336 E-score.

For the sequence CTGTACAA, the binding signal stood at 0.0696 E-score.

On to ATGTACTC, for which the binding signal is 0.178 E-score.

Take GTCAATTA: the binding signal was found to be 0.163 E-score.

On to ATAGATAC, for which the binding signal was 0.357 E-score.

Consider GAACCGAA, for which the binding signal came to 0.00912 E-score.

With CTGGCGAC, the binding signal worked out at -0.196 E-score.

Consider GCGGCCAA, for which the binding signal was -0.114 E-score.

For the sequence ATTAGAAA, the binding signal is 0.282 E-score.

For ATAGTATA, the binding signal was 0.334 E-score.

GACGTATA: the binding signal was found to be 0.174 E-score.

Take GAAATCTC: the binding signal stood at 0.209 E-score.

Take CCTTAGGA: the binding signal was 0.047 E-score.

Regarding ATTCACTA, the binding signal was 0.174 E-score.

Turning to CATTATAC, the binding signal turned out to be 0.177 E-score.

For GGTACTAA, the binding signal was 0.249 E-score.

Turning to AAAAAGAG, the binding signal was -0.0136 E-score.

In the case of TAGTAATA, the binding signal is 0.403 E-score.

For the sequence TACTTATA, the binding signal was 0.331 E-score.

For the sequence ATATACAG, the binding signal was determined as 0.317 E-score.

CATGGTGC: the binding signal is -0.16 E-score.

As to CTATATGA, the binding signal is 0.0756 E-score.

With CAGATAGA, the binding signal was 0.16 E-score.

In the case of AACTACAT, the binding signal was 0.364 E-score.

Consider CAACAAGA, for which the binding signal was -0.163 E-score.

As for CTATATCC, the binding signal was found to be 0.17 E-score.

As to ACTACCAG, the binding signal was 0.213 E-score.

Consider GAATTACA, for which the binding signal was 0.275 E-score.

Consider GTCGGAAC, for which the binding signal was found to be 0.0505 E-score.

Take GAGTACAA: the binding signal was found to be 0.136 E-score.

Turning to CTAAACGA, the binding signal amounted to -0.0375 E-score.

With ATTACCTC, the binding signal worked out at 0.136 E-score.

On to CGTTTCTA, for which the binding signal was determined as 0.369 E-score.

With GTTAGTAA, the binding signal came to 0.163 E-score.

For ATAAAAAT, the binding signal was determined as 0.28 E-score.

For the sequence TAGTTTCA, the binding signal came out at 0.361 E-score.

Regarding ATTAGGGC, the binding signal is -0.073 E-score.

As for AAATAGAG, the binding signal was -0.0395 E-score.

As to TATATGGA, the binding signal was 0.343 E-score.

GATATTTA: the binding signal worked out at 0.328 E-score.

Regarding AATTATAC, the binding signal was determined as 0.348 E-score.

Take AGTGATGA: the binding signal was 0.024 E-score.

Consider GATATCTA, for which the binding signal amounted to 0.349 E-score.

As for CATATACC, the binding signal is 0.222 E-score.

Regarding CTACTTTA, the binding signal is 0.337 E-score.

Take CATATCTC: the binding signal amounted to 0.0436 E-score.

For AGAAATAG, the binding signal was determined as 0.326 E-score.

Consider ATGTATAC, for which the binding signal worked out at 0.308 E-score.

With AGAACTAA, the binding signal was 0.259 E-score.

As for ACTAGTCT, the binding signal is 0.215 E-score.

Take GGTAGAAA: the binding signal stood at 0.465 E-score.

Regarding GCATAACC, the binding signal is 0.0668 E-score.

On to AGCTACCG, for which the binding signal was 0.228 E-score.

In the case of GATTGTAA, the binding signal was 0.0411 E-score.

With CGCTATCA, the binding signal is 0.0552 E-score.

GGACGTCC: the binding signal worked out at -0.0863 E-score.

As for GAATAAGA, the binding signal was 0.0835 E-score.

As for CTATTAAA, the binding signal was 0.0376 E-score.

Take TAGTATAA: the binding signal was 0.413 E-score.

As for AAGACGGC, the binding signal is -0.186 E-score.

CTGTCCAA: the binding signal turned out to be -0.154 E-score.

With ATCGTAGC, the binding signal is -0.0487 E-score.

GAACAGTA: the binding signal is 0.179 E-score.

Take GCATAGAC: the binding signal amounted to -0.0624 E-score.

CGGATACC: the binding signal was found to be 0.0204 E-score.

Regarding CCACGCTC, the binding signal is -0.0229 E-score.

For the sequence CGTATCAA, the binding signal was 0.0404 E-score.

In the case of AGATAGAG, the binding signal was 0.128 E-score.

Take CCTATATC: the binding signal was 0.0424 E-score.

In the case of GATAGCGC, the binding signal was found to be 0.191 E-score.

Consider AGCGTACC, for which the binding signal is -0.188 E-score.

CTTCAGAC: the binding signal was -0.188 E-score.

Consider CAAGTACA, for which the binding signal is 0.151 E-score.

Consider ACTAATTC, for which the binding signal is 0.373 E-score.

With AAAATTAT, the binding signal is 0.239 E-score.

Regarding CTCTACTA, the binding signal is 0.2 E-score.

For CTACTATA, the binding signal stood at 0.371 E-score.

GTAATAGA: the binding signal stood at 0.284 E-score.

Turning to ATTTCTAC, the binding signal was 0.353 E-score.

Take CATGGTTA: the binding signal was determined as 0.0882 E-score.

For the sequence CCAGCGTC, the binding signal came to -0.163 E-score.

Regarding ACAATGGA, the binding signal was -0.0232 E-score.

Regarding AGCGTTTG, the binding signal is 0.0655 E-score.

As to CGTCCACG, the binding signal came out at -0.161 E-score.

As to CTTTCTAA, the binding signal came to 0.1 E-score.

Take GCGGGGAA: the binding signal is -0.189 E-score.

Consider AGTAGAAC, for which the binding signal came out at 0.234 E-score.

Take GCAATCCC: the binding signal turned out to be -0.104 E-score.

Take ACTTAAAG: the binding signal was determined as -0.106 E-score.

With ATAACTAC, the binding signal is 0.323 E-score.

As for GGGCATAC, the binding signal came out at -0.0596 E-score.

Turning to AGTGCCGC, the binding signal is -0.0284 E-score.

Take CGCTACGA: the binding signal was 0.0242 E-score.

Take AGTGTACA: the binding signal stood at 0.141 E-score.

ATTCTATC: the binding signal is 0.414 E-score.

As for CAATTGTG, the binding signal came out at 0.0188 E-score.

Turning to CATGTTAC, the binding signal was determined as 0.15 E-score.

With GGGAGCAC, the binding signal is -0.183 E-score.

Regarding GAATCTAA, the binding signal was 0.188 E-score.

In the case of ACCGCTAA, the binding signal is 0.13 E-score.

For the sequence GAATGCAA, the binding signal amounted to -0.0262 E-score.

For AAGTACTG, the binding signal is 0.145 E-score.

For the sequence CGTAGAAA, the binding signal stood at 0.338 E-score.

Take ACATAGAG: the binding signal was -0.0925 E-score.

With GACCGGGA, the binding signal is -0.0628 E-score.

For the sequence GAGGTAGA, the binding signal was 0.334 E-score.

TACTAAAA: the binding signal is 0.421 E-score.

On to CGCGCTAA, for which the binding signal worked out at 0.329 E-score.

Regarding ATCTGTAA, the binding signal is 0.106 E-score.

In the case of AAATTAAA, the binding signal worked out at 0.205 E-score.

For AGACCTAG, the binding signal is 0.0543 E-score.

With GCAGTATA, the binding signal is 0.224 E-score.

With TAAATCAA, the binding signal was 0.178 E-score.

For the sequence ATAATTTA, the binding signal was determined as 0.354 E-score.

As for AGCAGTCC, the binding signal came out at -0.0761 E-score.

Regarding ATTACTAG, the binding signal is 0.392 E-score.

For ACAAAACG, the binding signal was -0.11 E-score.

As for CTCACATC, the binding signal stood at -0.132 E-score.

As for AGGCCGGA, the binding signal is -0.102 E-score.

As for GATCAATA, the binding signal stood at 0.0798 E-score.

Turning to CGGTAGTC, the binding signal was found to be 0.174 E-score.

For the sequence CCCATTAC, the binding signal stood at -0.0975 E-score.

Regarding AGAGAATG, the binding signal stood at 0.0921 E-score.

Take ACTACTTC: the binding signal was determined as 0.226 E-score.

As to GCAATTAC, the binding signal was 0.13 E-score.

Take CCAGGTAG: the binding signal was found to be 0.0315 E-score.

On to AACCCCTG, for which the binding signal was -0.151 E-score.

As to AGAAAACA, the binding signal amounted to 0.0817 E-score.

With ATTTCTCA, the binding signal was 0.126 E-score.

For AATCTATG, the binding signal was 0.135 E-score.

Take ATTTAGTG: the binding signal was 0.0465 E-score.

For the sequence GATATACA, the binding signal came out at 0.175 E-score.

As for CTGTACCA, the binding signal is -0.0649 E-score.

On to CCGACTAG, for which the binding signal was 0.0252 E-score.

With AAGTACTA, the binding signal was 0.385 E-score.

Regarding CGGAAAGA, the binding signal is -0.135 E-score.

Regarding CAACTATC, the binding signal came to 0.156 E-score.

On to ACCAGTAG, for which the binding signal is 0.259 E-score.

As for AGAAACCG, the binding signal was -0.049 E-score.

As to TTCAACAA, the binding signal was 0.0826 E-score.

On to AAGGTAGT, for which the binding signal came out at 0.33 E-score.

Turning to CGCTGCAA, the binding signal came out at -0.0879 E-score.

For AACACAAA, the binding signal came to 0.135 E-score.

ATTAATTC: the binding signal is 0.147 E-score.

For the sequence AATTTCTA, the binding signal was 0.355 E-score.

Regarding ACTACAAC, the binding signal is 0.295 E-score.

For ACTCCAGC, the binding signal came out at 0.114 E-score.

As for AATCCATG, the binding signal came to -0.019 E-score.

Consider GATATTAA, for which the binding signal is 0.379 E-score.

As to TGGTAGAA, the binding signal stood at 0.468 E-score.

In the case of AACATACA, the binding signal came to 0.343 E-score.
